Experimental data taken from PubChem BioAssay AID1159580 (chemical genetic matrix, 2015).
The campaign covered roughly 5,500 compounds. About 2,000 (36%) were called active. Inconclusive results (about 18%) are left out. Cut-off read from the data, not from the text of the source: active = normalized growth mostly below about 0.91 (no sharp cut-off); inconclusive = no clear call, values can overlap the other calls; inactive = mostly above about 0.92. This is one part of the list.

Experiment: chemical genetic growth profiling, strain panel (AID 1159580);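 note: tested at 20 µM; growth read once vehicle control cultures reached saturation at 30 °C; 1 = growth at the plate median or of vehicle wells; lower values mean less growth of the strain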
Conditions: S. cerevisiae deletion strains, growth OD

Measured: normalized growth

COc1cc(C(=O)O[C@H]2CC[C@@]3(C)[C@@H]4CC[C@H]5[C@]6(O)C[C@H](O)[C@@]7(O)[C@@H](CN8C[C@@H](C)CC[C@H]8[C@@]7(C)O)[C@]6(O)C[C@@]53O[C@]24O)cc(OC)c1OC
inactive: locus YAL021C, strain ccr4, stronger effect = lower value 1 | locus YAL026C, strain drs2, stronger effect = lower value 1.02 | locus YAL030W, strain snc1, stronger effect = lower value 0.996 | locus YBL061C, strain skt5, stronger effect = lower value 0.994 | locus YBR009C, strain hhf1, stronger effect = lower value 1.01 | locus YBR021W, strain FUR4, stronger effect = lower value 1.01 | locus YBR023C, strain chs3, stronger effect = lower value 0.996 | locus YBR171W, strain sec66, stronger effect = lower value 1.02 | locus YBR229C, strain ROT2, stronger effect = lower value 0.955 | locus YBR231C, strain swc5, stronger effect = lower value 0.994 | locus YBR279W, strain paf1, stronger effect = lower value 1.01 | locus YCL011C, strain gbp2, stronger effect = lower value 0.997 | locus YCL016C, strain dcc1, stronger effect = lower value 1 | locus YCL029C, strain bik1, stronger effect = lower value 0.98 | locus YCL061C, strain MRC1, stronger effect = lower value 1 | locus YCL069W, strain vba3, stronger effect = lower value 1 | locus YCR088W, strain abp1, stronger effect = lower value 1.01 | locus YDL005C, strain med2, stronger effect = lower value 0.973 | locus YDL035C, strain GPR1, stronger effect = lower value 1 | locus YDL040C, strain nat1, stronger effect = lower value 1 | locus YDL074C, strain BRE1, stronger effect = lower value 1.03 | locus YDL101C, strain DUN1, stronger effect = lower value 0.989 | locus YDL134C, strain PPH21, stronger effect = lower value 0.979 | locus YDL185W, strain tfp1, stronger effect = lower value 0.978 | locus YDL192W, strain arf1, stronger effect = lower value 1.01 | locus YDR001C, strain nth1, stronger effect = lower value 1.01 | locus YDR069C, strain doa4, stronger effect = lower value 0.998 | locus YDR101C, strain arx1, stronger effect = lower value 1.03 | locus YDR137W, strain rgp1, stronger effect = lower value 0.965 | locus YDR159W, strain sac3, stronger effect = lower value 0.972 | locus YDR162C, strain NBP2, stronger effect = lower value 0.985 | locus YDR195W, strain ref2 0.967 | locus YDR297W, strain sur2, stronger effect = lower value 1.01 | locus YDR318W, strain mcm21, stronger effect = lower value 0.972 | locus YDR334W, strain swr1, stronger effect = lower value 1.01 | locus YDR335W, strain msn5, stronger effect = lower value 1.01 | locus YDR388W, stronger effect = lower value 0.993 | locus YDR392W, strain spt3, stronger effect = lower value 0.996 | locus YDR502C, strain sam2, stronger effect = lower value 1 | locus YEL003W, strain gim4, stronger effect = lower value 1 | locus YEL037C, strain rad23, stronger effect = lower value 1.03 | locus YEL061C, strain CIN8 (second series), stronger effect = lower value 1.02 | locus YEL061C, strain CIN8, stronger effect = lower value 0.993 | locus YER015W, strain faa2, stronger effect = lower value 0.998 | locus YER016W, strain bim1, stronger effect = lower value 0.995 | locus YER110C, stronger effect = lower value 0.975 | locus YER111C, strain swi4, stronger effect = lower value 1 | locus YER155C, strain BEM2 (second series), stronger effect = lower value 1 | locus YER155C, strain BEM2, stronger effect = lower value 0.99 | locus YER167W, strain BCK2, stronger effect = lower value 0.993 | locus YFR010W, strain ubp6, stronger effect = lower value 1.02 | locus YGL078C, strain dbp3, stronger effect = lower value 0.999 | locus YGL086W, strain mad1, stronger effect = lower value 1.05 | locus YGL167C, strain pmr1, stronger effect = lower value 0.999 | locus YGL173C, strain kem1, stronger effect = lower value 1 | locus YGL227W, strain vid30, stronger effect = lower value 1.01 | locus YGL240W, strain doc1, stronger effect = lower value 0.978 | locus YGL248W, strain PDE1, stronger effect = lower value 0.998 | locus YGL253W, strain hxk2, stronger effect = lower value 1 | locus YGR078C, strain PAC10, stronger effect = lower value 0.99 | locus YGR135W, strain pre9, stronger effect = lower value 0.99 | locus YGR229C, strain SMI1, stronger effect = lower value 1.02 | locus YGR252W, strain gcn5, stronger effect = lower value 0.957 | locus YHR013C, strain ard1, stronger effect = lower value 0.962 | locus YHR027C, strain rpn1, stronger effect = lower value 1.01 | locus YHR030C, strain SLT2, stronger effect = lower value 1 | locus YHR079C, strain IRE1 (second series), stronger effect = lower value 0.992 | locus YHR094C, strain hxt1, stronger effect = lower value 0.971 | locus YHR129C, strain ARP1, stronger effect = lower value 0.985 | locus YHR142W, strain chs7, stronger effect = lower value 1.02 | locus YHR200W, strain rpn10, stronger effect = lower value 0.987 | locus YIL066C, strain RNR3, stronger effect = lower value 0.983 | locus YIL073C, strain SPO22, stronger effect = lower value 1.02 | locus YIL125W, strain kgd1, stronger effect = lower value 1 | locus YIR030C, strain dcg1, stronger effect = lower value 0.993 | locus YJL092W, strain hpr5, stronger effect = lower value 1.02 | locus YJL095W, strain BCK1 (second series), stronger effect = lower value 0.993 | locus YJL095W, strain BCK1, stronger effect = lower value 0.998 | locus YJL115W, strain asf1, stronger effect = lower value 1 | locus YJL129C, strain trk1, stronger effect = lower value 1.01 | locus YJL134W, strain LCB3, stronger effect = lower value 0.985 | locus YJL154C, strain vps35, stronger effect = lower value 1.01 | locus YJL164C, strain tpk1, stronger effect = lower value 0.999 | locus YJL166W, strain qcr8, stronger effect = lower value 1.01 | locus YJL168C, strain set2, stronger effect = lower value 0.996 | locus YJL187C, strain SWE1 (second series), stronger effect = lower value 1.01 | locus YJL187C, strain SWE1, stronger effect = lower value 1.01 | locus YJR043C, strain POL32, stronger effect = lower value 0.993 | locus YKL009W, strain mrt4, stronger effect = lower value 0.981 | locus YKL068W, stronger effect = lower value 0.988 | locus YKL085W, strain MDH1 (second series), stronger effect = lower value 1 | locus YKL085W, strain MDH1, stronger effect = lower value 1 | locus YKL160W, strain elf1, stronger effect = lower value 1 | locus YKR001C, strain vps1, stronger effect = lower value 1.06 | locus YKR026C, strain gcn3, stronger effect = lower value 1.01 | locus YKR091W, strain srl3, stronger effect = lower value 1 | locus YLL001W, strain dnm1, stronger effect = lower value 1.01 | locus YLL026W, stronger effect = lower value 0.989 | locus YLL041C, strain sdh2, stronger effect = lower value 1.01 | locus YLR027C, strain aat2, stronger effect = lower value 0.977 | locus YLR039C, strain RIC1, stronger effect = lower value 0.972 | locus YLR058C, strain SHM2, stronger effect = lower value 0.978 | locus YLR102C, strain apc9, stronger effect = lower value 0.985 | locus YLR221C, strain rsa3, stronger effect = lower value 1 | locus YLR258W, strain gsy2, stronger effect = lower value 0.98 | locus YLR262C, strain YPT6 (second series), stronger effect = lower value 0.954 | locus YLR262C, strain YPT6, stronger effect = lower value 0.975 | locus YLR268W, strain sec22, stronger effect = lower value 1.04 | locus YLR320W, strain mms22, stronger effect = lower value 0.986 | locus YLR330W, strain CHS5, stronger effect = lower value 1 | locus YLR342W, strain FKS1 (second series), stronger effect = lower value 1.03 | locus YLR342W, strain FKS1, stronger effect = lower value 0.986 | locus YLR357W, strain rsc2, stronger effect = lower value 0.974 | locus YLR370C, strain arc18, stronger effect = lower value 0.985 | locus YLR371W, strain rom2, stronger effect = lower value 0.991 | locus YLR384C, strain iki3, stronger effect = lower value 0.974 | locus YLR418C, strain cdc73, stronger effect = lower value 0.977 | locus YML016C, strain PPZ1, stronger effect = lower value 0.998 | locus YML032C, strain rad52, stronger effect = lower value 0.96 | locus YML120C, strain ndi1, stronger effect = lower value 1 | locus YML124C, strain tub3, stronger effect = lower value 0.985 | locus YMR058W, strain fet3, stronger effect = lower value 1 | locus YMR078C, strain ctf18, stronger effect = lower value 0.99 | locus YMR125W, strain sto1, stronger effect = lower value 1.02 | locus YMR129W, stronger effect = lower value 1 | locus YMR205C, strain PFK2, stronger effect = lower value 1 | locus YMR223W, strain ubp8, stronger effect = lower value 0.964 | locus YMR231W, strain pep5, stronger effect = lower value 0.999 | locus YMR307W, strain GAS1, stronger effect = lower value 1.07 | locus YNL067W, strain RPL9B, stronger effect = lower value 0.997 | locus YNL071W, strain lat1, stronger effect = lower value 1 | locus YNL153C, strain GIM3, stronger effect = lower value 1.01 | locus YNL209W, strain ssb2, stronger effect = lower value 0.997 | locus YNL233W, strain BNI4, stronger effect = lower value 1.01 | locus YNL248C, strain rpa49, stronger effect = lower value 1.01 | locus YNL250W, strain rad50, stronger effect = lower value 0.977 | locus YNL271C, strain bni1, stronger effect = lower value 0.993 | locus YNL298W, strain CLA4, stronger effect = lower value 0.971 | locus YNL307C, strain MCK1, stronger effect = lower value 0.986 | locus YNL322C, strain KRE1 (second series), stronger effect = lower value 0.989 | locus YNL322C, strain KRE1, stronger effect = lower value 0.996 | locus YNR049C, strain mso1, stronger effect = lower value 0.987 | locus YNR052C, strain pop2, stronger effect = lower value 0.996 | locus YOL012C, strain htz1 1.37 | locus YOL147C, strain pex11, stronger effect = lower value 0.985 | locus YOR001W, strain rrp6, stronger effect = lower value 0.988 | locus YOR061W, strain CKA2, stronger effect = lower value 0.962 | locus YOR069W, strain VPS5, stronger effect = lower value 0.996 | locus YOR070C, strain gyp1, stronger effect = lower value 1.01 | locus YOR080W, strain dia2, stronger effect = lower value 1.01 | locus YOR083W, strain WHI5, stronger effect = lower value 1 | locus YOR106W, strain vam3, stronger effect = lower value 0.999 | locus YOR136W, strain idh2, stronger effect = lower value 0.985 | locus YOR144C, strain elg1, stronger effect = lower value 0.98 | locus YOR184W, strain ser1, stronger effect = lower value 0.976 | locus YOR265W, strain rbl2, stronger effect = lower value 0.983 | locus YOR270C, strain vph1, stronger effect = lower value 1.11 | locus YOR290C, strain snf2, stronger effect = lower value 1.02 | locus YOR316C, strain cot1, stronger effect = lower value 0.976 | locus YPL051W, strain arl3, stronger effect = lower value 0.998 | locus YPL055C, strain LGE1, stronger effect = lower value 1.01 | locus YPL078C, strain atp4, stronger effect = lower value 0.998 | locus YPL106C, strain sse1, stronger effect = lower value 0.968 | locus YPL240C, strain hsp82, stronger effect = lower value 0.992 | locus YPR119W, strain clb2, stronger effect = lower value 0.979 | locus YPR141C, strain kar3, stronger effect = lower value 0.981 | locus YPR163C, strain tif3, stronger effect = lower value 1.01 | locus YPR167C, strain met16, stronger effect = lower value 0.978 | strain wtn01, stronger effect = lower value 1.04
